Source: PubChem
D1 ag: activates the human D1 dopamine receptor; P21728; activation, % at 2 µM; 360,000 tested, 1% active; HEK293 T-REx D1 cells, calcium flux, agonist mode; note: 0% is about no effect
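Inducible HEK293 T-REx D1 cells, force-coupled to calcium signalling, were plated at 4000 cells/well with tetracycline and held overnight at 30 C. After no-wash calcium dye loading, compound-evoked calcium rise over 180 s flagged agonists.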
LDHA block: inhibitors of human lactate dehydrogenase A; P00338; purified LDHA, NADH/diaphorase-resazurin fluorescence; hits give low values; activity change, % (values are at about 110 or 230 µM); 480,000 tested, 0.15% active; in the data active = activity change below about -30%;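 note: plate controls were DMSO wells for no effect and wells without enzyme for full effect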
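Remaining NADH was detected by diaphorase (0.133 mg/mL) converting 37 µM resazurin to fluorescent resorufin, read at 0 and 20 minutes. The preceding 5-minute room-temperature reaction used 2 nM LDHA, 0.2 mM sodium pyruvate and 0.06 mM NADH at pH 7.4.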
TRHR agonist: TRH receptor (human) agonism; P34981; TRHR cells, calcium flux fluo-8, FDSS agonist mode; activation, % at 2 µM; 360,000 tested, 0.18% active; AID 493084; note: 0% is about no effect
Target sequence (P34981 whole entry, looked up): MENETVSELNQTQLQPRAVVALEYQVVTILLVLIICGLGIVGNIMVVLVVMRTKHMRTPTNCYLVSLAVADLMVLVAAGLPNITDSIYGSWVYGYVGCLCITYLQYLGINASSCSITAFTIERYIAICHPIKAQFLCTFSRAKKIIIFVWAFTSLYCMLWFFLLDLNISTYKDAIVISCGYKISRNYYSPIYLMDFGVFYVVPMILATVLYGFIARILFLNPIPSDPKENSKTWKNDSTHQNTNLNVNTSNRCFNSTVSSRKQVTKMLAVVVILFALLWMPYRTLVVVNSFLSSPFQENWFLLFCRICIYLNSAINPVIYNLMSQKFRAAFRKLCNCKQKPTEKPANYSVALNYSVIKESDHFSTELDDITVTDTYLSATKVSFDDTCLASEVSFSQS
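Fluo-8-loaded TRHR cells; 10 s baseline, compound added, kinetic Ca2+ fluorescence read 1/s, agonist mode.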
TRHR PAM: allosteric enhancers of human TRH receptor; AID 493056; TRHR cells, fluo-8 calcium fluorescence, EC20 TRH enhancement; 360,000 tested, 0.66% active; enhancement, % at 2 µM; P34981; in the data active = enhancement above about 30%; note: 0% is about no effect
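TRHR-expressing cells loaded with fluo-8 calcium dye were read kinetically (ex 480/em 530) during compound addition, then stimulated with an EC20 of TRH (10 nM final). Enhancement of the Gq-mediated intracellular calcium response was scored.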
D1 potentiator: potentiators of human D1 dopamine receptor. P21728. HEK293 TREx D1 cells, calcium flux, dopamine EC20 potentiation. potentiation, % at 10 µM. 360,000 tested, 0.036% active. AID 504651; in the data active = potentiation above about 30%; note: 0% is about no effect
D1 antag: antagonists of human D1 dopamine receptor | HEK293 TREx D1 cells, calcium flux, dopamine EC80; hits give low values | AID 504652 | 360,000 tested, 3.2% active | P21728 | activity change, negative = inhibition, % at 10 µM; in the data active = activity change below about -30%; note: % is set by controls: 0 for no effect and ±100 for the full control effect
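After overnight tetracycline induction at 30 C, force-coupled D1 HEK293 cells took up a no-wash calcium dye at room temperature. Compounds were added and monitored 180 s, and the response to EC80 dopamine was then recorded.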
* hit, by the source's call; . = not tested or not shown; ! = not confirmed by another sample. Shown are actives, neighbours in structure and some others; about 3.6% of the full set was active somewhere. Cut-off read from the data, not from the text of the source, unless noted: active = activation above about 30%; inactive = the rest.

SMILES	D1 ag	LDHA block	TRHR agonist	TRHR PAM	D1 potentiator	D1 antag
COc1cc2[nH]c(=S)n(C3CC3)c(=O)c2cc1OC	3	-2	0	2	0	-31*
CCCNCc1ccc(-c2ccc(F)cc2)o1	.	5	.	.	.	.
COc1ccccc1CNC(=O)c1ccc(C)s1	-1	-6	-2	-1	-5	-46*
CC(C)Sc1nc2c(c(=O)[nH]c(=O)n2C)n1Cc1ccccc1	0	-30*!	-1	4	-8	19
Cc1ccccc1NC(=O)CN1C(=O)COc2ccc(Cl)cc21	4	-5	1	-11	-9	-92*
COC(=O)c1sc(NC(=O)C2CCCO2)c(C(=O)OC)c1C (stereo unspecified)	0	-5	-1	32*	-2	-5
CC1CCN(C(CNCC(O)COc2ccccc2)c2cccs2)CC1 (stereo unspecified)	.	-6	.	.	.	.
CC(C)c1c(C(=O)N/N=C/c2ccsc2)nnn1-c1nonc1N	39*	2	2	18	19	28
C=CCc1cc(Cl)ccc1OCCCNC(C)C	16	-16	0	2	-12	-14
CCC(C)(C)c1ccc(Oc2cccc(C(=O)O)c2)cc1	4	-1	-1	6	-5	-13
CC[C@@H](C(=O)[C@@H](C)[C@@H](O)[C@H](C)CCc1ccc(C)c(O)c1C(=O)O)[C@H]1O[C@](CC)([C@H]2CC[C@](O)(CC)[C@H](C)O2)C[C@@H]1C	207*	-12	100*	40*	4	-64*
O=C(Nc1ccc(Oc2cccnc2)cc1)C1CCN(Cc2ccccc2)CC1	25	-2	2	2	-6	-2
N#CC(C#N)=C1C=C2C=C(N3CCOCC3)CCC2CC1 (stereo unspecified)	522*	-1	231*	-20	17	10
O=C(c1ccc2c(=O)n3c(nc2c1)CCCCC3)N1CCN(c2ccc(F)cc2)CC1	1	-12	0	-2	-11	-50*
CCc1ccc2oc(C(=O)N(Cc3ccc(C(C)(C)C)cc3)C3CCS(=O)(=O)C3)cc(=O)c2c1 (stereo unspecified)	.	-5	.	.	.	.
Cc1ccccc1C(=O)Nc1ccc(C(=O)N/N=C/c2ccncc2)cc1	1	-10	0	-3	-2	-10
COc1cc(OC)c(OC)cc1CCC(C)NCCC(c1ccccc1)c1ccccc1 (stereo unspecified)	78*	10	7	-2	-7	-15
CC(=O)c1ccc(S(=O)(=O)N2CCN(C(=O)c3ccc(-n4cncn4)c([N+](=O)[O-])c3)CC2)cc1	0	-8	0	6	-3	-50*
Cc1cc(C=C2C(=O)c3ccccc3C2=O)c(C)n1-c1cccc(C(=O)O)c1	8	-5	9	4	-2	-4
CCOP(=O)(OCC)C(NC(=O)Nc1ccccc1)C(N)=O (stereo unspecified)	4	-14	0	-3	0	-32*
COc1ccc2oc(=O)c(C(=O)N3CCN(C(=O)c4ccccc4)CC3)cc2c1	1	-9	0	1	4	2
CC1(C(=O)NC(=S)NNC(=O)c2ccncc2)CCCCC1	43*	3	12	-2	-2	-18
Cc1cc(OCc2cc(C(=O)N3CCN(C)C(=O)[C@@H]3C)no2)cc(C)c1Cl	23	-3	0	4	-7	-31*
Cc1ccc(S(=O)(=O)NCCC(=O)N2CCCCC2)cc1	-1	.	0	-5	0	3
CCOc1ccc(NC(=O)CC2C(=O)N(c3ccccc3)C(=O)N2Cc2ccco2)cc1 (stereo unspecified)	-2	-5	0	15	-4	-42*
SMILES	D1 ag	LDHA block	TRHR agonist	TRHR PAM	D1 potentiator	D1 antag
CN1CCN(S(=O)(=O)c2ccc(N(C)Cc3ccc(C(F)(F)F)cc3)c([N+](=O)[O-])c2)CC1	12	0	1	-11	-5	-12
O=C(NC1CCCC1)c1cc(-c2ccccc2O)on1	0	-11	0	-23	-5	-2
O=C(N/N=C/c1cc([N+](=O)[O-])ccc1O)c1cc(-c2ccccc2)nc2ccccc12	3	-9	0	-1	-2	0
Cc1cnc(C(=O)Oc2ccc(Cl)cc2)cn1	.	-2	.	.	.	.
COc1ccc(NC(=O)c2ccc3c(SCC(=O)O)c4c(nc3c2)CCC4)c(OC)c1	2	0	0	4	1	-35*
Cc1ccc(N2CC(c3nc(-c4ccccc4C)no3)CC2=O)cc1 (stereo unspecified)	.	-6	.	.	.	.
COc1ccc(C(=O)/C=C/c2ccc(N(C)C)cc2)c(OC)c1	295*	4	127*	8	-5	4
O=C(N/N=C/c1ccsc1)c1c[nH]c2ccccc12	3	-1	0	-2	-2	-46*
CC(C)N(Cc1nc(-c2ccccc2)no1)C(=O)CN1C(=O)c2ccccc2C1=O	1	-5	1	2	-2	-7
COc1ccc(-c2c(C)oc3cc(OC(C)=O)ccc3c2=O)cc1	.	-6	.	.	.	.
C[C@@H](CSc1ccccc1)CN1CC[C@H](O)CCC1=O	-1	-7	0	-4	1	-31*
COc1ccccc1N1CCN(C(C)C(=O)N2CC(C)OC(C)C2)CC1 (stereo unspecified)	1	-39*	1	2	-4	-4
CC(C)C(NC/C=C/c1ccccc1)C(=O)O (stereo unspecified)	.	-3	.	.	.	.
Cc1cccc(-c2cc(C(=O)NCCN3CCOCC3)c3ccccc3n2)c1	.	6	.	.	.	.
CCOCCn1c(=NC(=O)c2ccc3c(c2)OCCO3)sc2cc(OCC)ccc21	0	-1	0	-2	-4	-31*
CCOC(=O)c1ccc(NC(=O)N2CCOc3ccccc32)cc1	9	2	1	-8	-5	-30*
Cc1cccc(C)c1NC(=O)COC(=O)Cn1cnc2c1c(=O)n(C)c(=O)n2C	.	0	.	.	.	.
CCOc1cccc(-c2c(C(=O)N/N=C/c3ccncc3)nnn2-c2nonc2N)c1	5	-7	0	4	17	12
O=[N+]([O-])c1ccc(N/N=C\c2cccn2-c2ccccc2)nc1	37*	-3	10	-2	5	0
CCOC(=O)c1oc2cc(OCC)ccc2c(=O)c1-c1ccc(Br)cc1	.	-16	.	.	.	.
COc1ccc(CCC(=O)N2CCCc3ccccc32)cc1	-2	-1	0	12	-2	-37*
O=C(NCc1ccccc1)c1ccc(CN2CCC(Cc3ccccc3)CC2)cc1	0	0	-2	-5	-4	13
O=C(C1=C[C@@H](c2coc3ccccc3c2=O)C[C@@H](OCc2ccc(CO)cc2)O1)N1CCOCC1	-6	-3	0	-6	0	-17
